Among the test systems are HCT-15 colon; HT29 colon; SNB-75 CNS; SNB-19 CNS; U251 CNS; PC-3 prostate; SK-MEL-5 melanoma; UACC-62 melanoma; LOX IMVI melanoma; SK-MEL-28 melanoma; SK-MEL-2 melanoma; EKVX NSCLC; SN12C renal; UO-31 renal; TK-10 renal; ACHN renal; CAKI-1 renal; A498 renal; CCRF-CEM leukemia; MOLT-4 leukemia.
Experiment in all cases: NCI-60 one-dose screen, 48 h (100 = growth as untreated, 0 = no growth, -100 = all killed)
Holding throughout (conditions): 10 µM unless noted

Several values for one entry are separate records, joined by “and”; a condition that tells them apart may be missing. Equal values may be shown once. This is part of a sample that, as a whole, favours compounds with a hit. Of some 83,000 tested, about 20% had one in any assay.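 In brief: 96-well plates, 48 h treatment, single concentration, percent growth endpoint.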 Activity calls are given as the source filed them. How the source made its calls: active means growth percent below 10; inactive means the rest.

As for `COc1ccc(-c2c[nH]c(C(=O)O)c2-c2cc(OC)c(OC)c(OC)c2)cc1`, the growth with HCT-15 colon is 31.7% (inactive); in the assay on HT29 colon, 14.7% (inactive); in the assay with SNB-75 CNS, -15.5% (active); with SNB-19 CNS it was 41.3% (inactive); with U251 CNS, 49.5% (inactive); with PC-3 prostate it was 32.8% (inactive). The growth in the assay with SK-MEL-5 melanoma was 19.2% (inactive); with UACC-62 melanoma it was 37.7% (inactive); with LOX IMVI melanoma it was 47.2% (inactive); in the assay on SK-MEL-28 melanoma it was 61.7% (inactive); with SK-MEL-2 melanoma it was 49.2% (inactive); with EKVX NSCLC, 63.3% (inactive). Also, the growth with SN12C renal was 43.9% (inactive); in the assay with UO-31 renal it was 31.9% (inactive); in the assay on TK-10 renal, 63.3% (inactive); in the assay on ACHN renal it was 38.4% (inactive); with CAKI-1 renal, 29.8% (inactive); with A498 renal it was -14.5% (active). Besides, the growth in the assay with CCRF-CEM leukemia was 42.2% (inactive); in the assay with MOLT-4 leukemia it was 56.4% (inactive).

Take `Nc1ccc(-c2ccc(N)c(Br)c2)cc1Br`: the growth in the assay on HCT-15 colon is 29.3% (inactive); with HT29 colon it was 32% (inactive); with SNB-75 CNS it was 29.8% (inactive); in the assay with SNB-19 CNS it was 52.4% (inactive); with U251 CNS it was 45.6% (inactive); in the assay with PC-3 prostate, 57.4% (inactive). The growth with SK-MEL-5 melanoma was 45.8% (inactive); in the assay with UACC-62 melanoma it was 33.5% (inactive); in the assay on LOX IMVI melanoma it was 40.3% (inactive); in the assay on SK-MEL-28 melanoma, 58.4% (inactive); in the assay with SK-MEL-2 melanoma it was 44% (inactive); in the assay on EKVX NSCLC, 59% (inactive). The growth in the assay on SN12C renal is 45.7% (inactive); with UO-31 renal it was 35% (inactive); in the assay with TK-10 renal, 75.6% (inactive); in the assay on ACHN renal, 76.5% (inactive); with CAKI-1 renal it was 50.3% (inactive); with A498 renal it was 74.5% (inactive). Moreover, the growth is 19.6% (inactive) in the assay with CCRF-CEM leukemia and 27.2% (inactive) in the assay on MOLT-4 leukemia.

With `CN(C)c1ccc2nc3ccc(=O)cc-3sc2c1`, the growth is 36.2% (inactive) and 37.2% (inactive) in the assay on HCT-15 colon; 39.9% (inactive) and 40.7% (inactive) with HT29 colon; 94.9% (inactive) and 36.7% (inactive) in the assay with SNB-75 CNS; 55.8% (inactive) and 45.9% (inactive) with SNB-19 CNS; 21.2% (inactive) and 33.3% (inactive) in the assay on U251 CNS; 29.7% (inactive) and 33% (inactive) in the assay with PC-3 prostate. Moreover, the growth was -94.8% (active) and -89.9% (active) in the assay with SK-MEL-5 melanoma; 32.5% (inactive) and 32.9% (inactive) in the assay with UACC-62 melanoma; 5.56% (active) and 5.52% (active) in the assay on LOX IMVI melanoma; 77.6% (inactive) and 63% (inactive) with SK-MEL-28 melanoma; 13.8% (inactive) and 35.6% (inactive) in the assay on SK-MEL-2 melanoma; 41.3% (inactive) with EKVX NSCLC. In addition, the growth in the assay on SN12C renal is 41.9% (inactive) and 34.5% (inactive); in the assay with UO-31 renal, 14.8% (inactive) and 31.4% (inactive); in the assay on TK-10 renal, 60.9% (inactive) and 67.4% (inactive); in the assay on ACHN renal it was 20% (inactive) and 21.7% (inactive); with CAKI-1 renal, 34.1% (inactive) and 22.3% (inactive); in the assay on A498 renal it was 85.7% (inactive). The growth in the assay with CCRF-CEM leukemia is 13% (inactive) and 20.1% (inactive); in the assay on MOLT-4 leukemia it was -18.7% (active) and 20.2% (inactive).

`N=c1ccccn1CCO`: the growth with HCT-15 colon was 87% (inactive); in the assay on HT29 colon it was 97.3% (inactive); in the assay on SNB-75 CNS it was 113% (inactive); in the assay on SNB-19 CNS it was 93.5% (inactive); with U251 CNS it was 109% (inactive); with PC-3 prostate, 92.7% (inactive). In addition, the growth in the assay on SK-MEL-5 melanoma is 104% (inactive); with UACC-62 melanoma, 98.1% (inactive); in the assay with LOX IMVI melanoma, 104% (inactive); in the assay on SK-MEL-28 melanoma, 108% (inactive); with SK-MEL-2 melanoma it was 104% (inactive); in the assay with EKVX NSCLC, 121% (inactive). The growth was 98.1% (inactive) in the assay with SN12C renal; 85.4% (inactive) in the assay on UO-31 renal; 109% (inactive) in the assay on TK-10 renal; 102% (inactive) in the assay on ACHN renal; 106% (inactive) in the assay with CAKI-1 renal; 89.9% (inactive) in the assay with A498 renal. For the same molecule, the growth in the assay with CCRF-CEM leukemia is 102% (inactive); in the assay with MOLT-4 leukemia, 93.4% (inactive).

Turning to `CCOc1ccc(C(=O)Cc2ccccc2)cc1`, the growth with HCT-15 colon is 98.2% (inactive) and 110% (inactive); with HT29 colon, 104% (inactive) and 111% (inactive); with SNB-75 CNS, 101% (inactive) and 113% (inactive); with SNB-19 CNS, 101% (inactive) and 102% (inactive); in the assay on U251 CNS it was 108% (inactive) and 101% (inactive); with PC-3 prostate it was 102% (inactive) and 110% (inactive). Further, the growth with SK-MEL-5 melanoma is 106% (inactive) and 98.5% (inactive); in the assay with UACC-62 melanoma, 98.2% (inactive) and 106% (inactive); in the assay on LOX IMVI melanoma it was 102% (inactive) and 106% (inactive); in the assay with SK-MEL-28 melanoma it was 115% (inactive) and 109% (inactive); with SK-MEL-2 melanoma, 103% (inactive) and 118% (inactive); in the assay with EKVX NSCLC, 98.5% (inactive) and 101% (inactive). Further, the growth in the assay on SN12C renal was 103% (inactive) and 105% (inactive); in the assay with UO-31 renal, 91.3% (inactive) and 107% (inactive); with TK-10 renal, 85.1% (inactive) and 92.3% (inactive); in the assay on ACHN renal, 107% (inactive) and 115% (inactive); with CAKI-1 renal, 103% (inactive) and 99.6% (inactive); in the assay on A498 renal, 79.6% (inactive) and 87.5% (inactive). The growth was 97.6% (inactive) in the assay with CCRF-CEM leukemia; 94.4% (inactive) and 99.2% (inactive) with MOLT-4 leukemia.

For the molecule `Cc1n(Cc2ccc3ccccc3c2)c(Cl)c(Cl)[n+]1Cc1ccc2ccccc2c1`, the growth in the assay with HCT-15 colon is 92.5% (inactive); with HT29 colon, 19.2% (inactive); with SNB-75 CNS it was -1.79% (active); in the assay with SNB-19 CNS it was 23.3% (inactive); in the assay with U251 CNS, 19.8% (inactive); in the assay on PC-3 prostate, 12.2% (inactive). Besides, the growth is -79.4% (active) with SK-MEL-5 melanoma; -40.3% (active) with UACC-62 melanoma; 27.8% (inactive) in the assay with LOX IMVI melanoma; 26.6% (inactive) with SK-MEL-28 melanoma; 25.5% (inactive) with SK-MEL-2 melanoma; 51.1% (inactive) with EKVX NSCLC. In addition, the growth in the assay on SN12C renal was 30.7% (inactive); in the assay with UO-31 renal it was 72.1% (inactive); in the assay on TK-10 renal, 52.5% (inactive); in the assay on ACHN renal it was 80.8% (inactive); in the assay on CAKI-1 renal, 29.2% (inactive); in the assay with A498 renal, 40.3% (inactive). In addition, the growth was 14% (inactive) in the assay with CCRF-CEM leukemia and 25.4% (inactive) in the assay with MOLT-4 leukemia.

As for `Cc1ccccc1SSc1ccccc1C`, the growth in the assay with HCT-15 colon is 17.9% (inactive); with HT29 colon, 23.6% (inactive); with SNB-75 CNS, 123% (inactive); with SNB-19 CNS, 84.2% (inactive); in the assay with U251 CNS, 87.6% (inactive); with PC-3 prostate it was 66.7% (inactive). Further, the growth was 89.6% (inactive) in the assay with SK-MEL-5 melanoma; 78.8% (inactive) in the assay with UACC-62 melanoma; 72% (inactive) in the assay on LOX IMVI melanoma; 121% (inactive) in the assay with SK-MEL-28 melanoma; 24.3% (inactive) in the assay on SK-MEL-2 melanoma; 114% (inactive) in the assay on EKVX NSCLC. Further, the growth with SN12C renal was 84.9% (inactive); in the assay with UO-31 renal, 78.4% (inactive); in the assay on TK-10 renal it was 85.5% (inactive); with ACHN renal, 0.0765% (active); in the assay on CAKI-1 renal, 60.5% (inactive); with A498 renal it was 96.2% (inactive). The growth with CCRF-CEM leukemia was 79% (inactive); in the assay with MOLT-4 leukemia it was 83.9% (inactive).

Values taken from PubChem BioAssay (NCI).
